This is an account of results in PubChem BioAssay (NCI).

This is part of a sample that, as a whole, favours compounds with a hit. Of some 79,000 tested, about 15% had one in any assay. Values without a mark were called inactive. Active and inactive are the calls of the source. Rule as the data show it: active = growth inhibition above about 70%; inactive = the rest.

The assay in a line: NCI Yeast Anticancer Drug Screen. Data for the rad18 strain (AID 177). Particulars: S. cerevisiae rad18 mutant growth inhibition; at 100.0 µM; hits give high values. An outline of the steps: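 Screen uses a yeast strain with a defined lesion in DNA damage repair; compound effect is read as loss of growth compared to untreated vehicle cultures.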
As to `CS(=O)(=O)SCc1ccc([N+](=O)[O-])cc1`, the growth inhibition was 97% (active).

With `Cc1csc(=S)n1OC(=O)NC1CCCCC1`, the growth inhibition was 98% (active).

Turning to `CCOc1ccc(NC(=O)C2=C(C)NC(C)=C(C(=O)Nc3ccc(OCC)cc3)C2c2cccc([N+](=O)[O-])c2)cc1`, the growth inhibition is 83% (active).

As for `CC(C)(C)N=C(NO)c1ccccc1`, the growth inhibition is 82% (active).

Consider `CCCCC/C(=C(\C#N)C(=O)OCC)c1ccccc1`, for which the growth inhibition was 14%.

With `O=C(NCCCl)Sc1ccc(Cl)cc1`, the growth inhibition was 93% (active).

With `O=C1Nc2ccc(Br)cc2C1=Nc1ccc2c(c1)OCO2`, the growth inhibition was -29%.

Consider `CCC(C)OC(=O)Nc1ccc(C)c(NC(=O)OC(C)CC)c1` (centres undefined), for which the growth inhibition is 96% (active).

Take `O=C(O)c1cc2ccc(Cl)cc2c(O)c1C1=CCCCC1`: the growth inhibition is 81% (active).

`CN(C)Cc1cc(N=Nc2ccc(Cl)cc2)ccc1OC(=O)c1ccccc1`: the growth inhibition was 58%.

`CN1CCN(C(=O)/C=C/C(=O)c2ccccc2)CC1`: the growth inhibition is 95% (active).

`CCCC/C=C/C(C)(C(=O)OCC)C(=O)OCC`: the growth inhibition was 35%.

In the case of `Cc1nc(-c2cc3cc([N+](=O)[O-])ccc3oc2=O)cs1`, the growth inhibition is 94% (active).

For the molecule `Cc1nc2ccccc2nc1NNc1ccccc1`, the growth inhibition was 58%.

Consider `CN(C)[C@@H]1C(=O)C(C(N)=O)=C(O)[C@@]2(O)C(=O)C3=C(O)c4c(O)cccc4C[C@H]3C[C@@H]12`, for which the growth inhibition was 99% (active).

Consider `COc1ccc(NC(=O)CC2SC(=Nc3ccccc3C)NC2=O)c([N+](=O)[O-])c1` (centres undefined), for which the growth inhibition is 98% (active).

Turning to `COc1cc(O)c2c(c1O)C(=O)c1cc(C)ncc1C2=O`, the growth inhibition is 60%.

Regarding `CSc1nnc(SC)nn1`, the growth inhibition was 98% (active).

For `COc1cc(/C=C2\CCC/C(=C\c3ccc(O)c(OC)c3)C2=O)ccc1O`, the growth inhibition is -7%.

On to `CN(C)CCNC(=O)c1cccc2cc([N+](=O)[O-])ccc12`, for which the growth inhibition was 90% (active).

Consider `CCC(C)(C)c1ccc(Oc2cccc(C(=O)O)c2)cc1`, for which the growth inhibition is 69%.

Regarding `CCCCCCSc1ncnc2[nH]ncc12`, the growth inhibition was 3%.

For the molecule `CC(=O)Nc1ccc(/C=C/[N+](=O)[O-])cc1`, the growth inhibition was 92% (active).

On to `CCOC(=O)c1[nH]n(-c2ccccc2)c(=O)c1C=NC(=S)C(N)=S`, for which the growth inhibition is 97% (active).

For `CCCC(O)C1CC(C(C)C)CCC1C` (centres undefined), the growth inhibition is 92% (active).

With `O=[n+]1c2ccccc2n([O-])c2cc(Br)ccc21`, the growth inhibition was 98% (active).

As to `CN(C)CCNC(=O)c1cccc2c1Oc1c(cccc1[N+](=O)[O-])O2`, the growth inhibition was 69%.

`Nc1ncc(-c2ccc(Br)cc2)s1`: the growth inhibition was 97% (active).

For `Cc1cc2cc3cc(C)c(N)cc3nc2cc1N`, the growth inhibition was 92% (active).

Regarding `CC12C(=O)OC(=O)C(c3ccccc31)c1ccccc12`, the growth inhibition is -7%.

`c1ccc2c(OCC3CO3)cccc2c1` (centres undefined): the growth inhibition was 98% (active).

As for `CCOC(=N)c1ccc(O)c(OC)c1`, the growth inhibition is 14%.

As for `Nc1cc(N)c(N=Nc2cccc3c(S(=O)(=O)O)cccc23)cc1N=Nc1cc([N+](=O)[O-])ccc1O`, the growth inhibition is 36%.

In the case of `COC(=O)Oc1cc(Cl)c(Cl)cc1Cl`, the growth inhibition is 20%.

Consider `O=C(O)C1CC(c2ccccc2)=NN1c1ccccc1` (centres undefined), for which the growth inhibition was 96% (active).

For the molecule `COc1cc([C@@H]2c3cc4c(cc3[C@@H](Nc3ccc(NC(=O)c5cc([N+](=O)[O-])cn5C)cc3)[C@H]3COC(=O)[C@H]23)OCO4)cc(OC)c1O`, the growth inhibition was 53%.

In the case of `O=C(O)c1ccccc1/C=N/N=C1c2ccccc2-c2ccccc21`, the growth inhibition was 6%.

For the molecule `O=C1CC(=O)c2ccccc21`, the growth inhibition is 74% (active).

`Nc1ncnc2c1ncn2C1OC(CO)CC1O` (centres undefined): the growth inhibition is 92% (active).
